# From PubChem BioAssay (EPA / NIEHS)
# Values joined by “and” are separate entries in the source; they are usually repeats but may differ in a detail not shown here. Equal values may be shown once. Records with an inconclusive call do not appear. Some structures have more than one record in an assay (separate samples or runs), and their calls can disagree. Active and inactive are the calls of the source. Rule for the calls: active = hit-call score of the fitted dose curve at least 0.9, where 1 is the maximum; inconclusive = response in the unintended direction; inactive = score below 0.9.
# Experiment: TOX21_p53_BLA_p4_viability: Viability Assessment in the Tox21 HCT-116 p53 Agonism Beta-lactamase Assay, Phase 4 (AID 2283597);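 note: hits lower the luminescence signal meaning cytotoxicity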
# Source text: TOX21_p53_BLA_p4 is a cell-based, single-readout assay that uses HCT116, a human intestinal cell line, […] in a 1536-well plate.TOX21_p53_BLA_p4_viability is an assay readout measuring cellular ATP content and detected with CellTiter-Glo Luciferase-coupled ATP quantitation.TOX21_p53_BLA_p4_viability used a type of viability reporter where loss-of-signal activity can be used to understand changes in the cell viability. Furthermore, this assay endpoint can be referred to as a secondary readout, because this assay has produced multiple assay endpoints where this one serves a viability function. To generalize the intended target to other relatable targets, this assay endpoint is annotated to the cell cycle intended target family, where the subfamily is cytotoxicity.
# Thawing Method: Place 14 mL of pre-warmed thaw medium into a 15 mL of conical tub. Remove the vial of cells to be thawed from liquid nitrogen and thaw rapidly by placing at 37C in a water bath with gentle agitation for 1-2 minutes. Decontaminate the vial by wiping with 70% ethanol before opening in a biological safety cabinet. Transfer the vial contents drop-wise into 14 mL of thaw medium in a sterile 15-mL conical tub. Centrifuge cells at 900 rpm for 4 minutes and resuspend in thaw medium. Transfer contents to the T75 tissue culture flask containing Thaw Medium and place flask in a humidified 37C/5% CO2 incubator. Switch to growth medium at first passage.Propagation Method: Aspirate medium, rinse once in DPBS, add 0.25% Trypsin/EDTA and swirl to coat the cell evenly. Add an equal volume of Growth Medium to inactivate Trypsin after 2-3 minutes incubation at 37C. Centrifuge cells at 900 rpm for 4 minutes and resuspend in growth medium. Cell should be passage or fed at least twice a week.Assay Protocol: Harvest cells from culture in growth medium and resuspend in assay medium. 2.2 Dispense 4000 cells/5 uL/well into 1536-well black/clear bottom plates using a Multidrop dispenser. After the cells were incubated at 37C for 5 hours, 23 nL of compounds dissolved in DMSO were transferred to the assay plate by a PinTool resulting in a 217-fold dilution. Incubate the plates for 16 hours at 37C, 5% CO2. Add 1 uL of 6X LiveBLAzer FRET B/G (CCF4-AM) Substrate Mixture to each well using a BioRAPTR dispenser and incubate the plates at room temperature for 2 hours. Measure fluorescence intensity at 460 and 530 nm emission and 405 nm excitation by an Envision detector. Data is expressed as the ratio of 460nm/530nm emissions. Add 4 uL of Cell-titer Glo to each well using BioRAPTR and incubate the plates at room temperature for […]. For cell viability readout that measures cytotoxicity, 4 ul/well of CellTiter-Glo reagent was added into the assay plates using a Flying Reagent Dispenser. After 30 min incubation at room temperature, the luminescence intensity in the plates was measured using a ViewLux plate reader.
SMILES,outcome,AC50
Nc1cc(Cl)c(O)c(Cl)c1,inactive,
O=C1OC2(c3cc(Br)c(O)c(Br)c3Oc3c2cc(Br)c(O)c3Br)c2c(Cl)c(Cl)c(Cl)c(Cl)c21,,50.2 µM (active) and 23.6 µM (active)
c1ccc2[nH]ccc2c1,inactive,
CNC[C@H](O)c1cccc(O)c1,inactive,
CCCC/C=C\CCCCCCCCCC=O,inactive,
CC(=O)C(=O)O,inactive,
CSc1nc(NC2CC2)nc(NC(C)(C)C)n1,inactive,
CC(C)C(C)(C)C(C)(C)C(C)(C)S,inactive,
CC(C)c1cccc(O)c1,inactive,
CC1(C)C(=O)N(Br)C(=O)N1Cl,inactive,
CC1CCC(C(C)CS)CC1S (stereo not given),inactive,
C=C(C)C(=O)Nc1ccc(Cl)c(Cl)c1,inactive,
CC(=O)OCCOC(C)=O,inactive,
CC(C=O)Cc1ccc(C(C)C)cc1 (stereo not given),inactive,
COC(C(=O)O)c1ccccc1 (stereo not given),inactive,
CNC(=O)Oc1ccc2c(c1)[C@]1(C)CCN(C)[C@@H]1N2C,inactive,
O=C(O)c1cccc(C(F)(F)F)c1,inactive,
CC(C)Oc1ccccc1O,inactive,
O=C(O)c1snc(Cl)c1Cl,inactive,

SMILES,outcome,AC50
CC1CC(OC(=O)c2ccccc2O)CC(C)(C)C1 (stereo not given),inactive,
NCCCCCCN,inactive,
Clc1nc(C(Cl)(Cl)Cl)c(Cl)c(Cl)c1Cl,inactive,
O=C1c2ccccc2C(=O)N1SC1CCCCC1,inactive,49.3 µM (active)
O=C(O)COCCN1CCN(C(c2ccccc2)c2ccc(Cl)cc2)CC1 (stereo not given),inactive,
c1cc(C(c2ccc(OCC3CO3)cc2)c2ccc(OCC3CO3)cc2)ccc1OCC1CO1 (stereo not given),inactive,
CC(=O)[C@H]1CC[C@H]2[C@@H]3CC=C4C[C@@H](O)CC[C@]4(C)[C@H]3CC[C@]12C,inactive,
CCCCCCCCCCCCCC(=O)O,inactive,
COc1ccc(O)cc1,inactive,
O=C(O)c1cccc([N+](=O)[O-])c1,inactive,
CCCC(=O)c1cc(O)c(O)cc1O,inactive,
CC1(CO)CN(c2ccccc2)NC1=O (stereo not given),inactive,
CC(C)(C)NC(N)=O,inactive,
Nc1cccc(S(=O)(=O)c2cccc(N)c2)c1,inactive,
CC(=O)[O][Al][O]C(C)=O,inactive,
O=C=NC1CCC(CC2CCC(N=C=O)CC2)CC1 (stereo not given),inactive,
OCCOCCOCCOCCO,inactive,
N#Cc1ccccc1,inactive,
CCCCC/C=C/C=C/C=O,inactive,75 µM (active)
